Test [1] in a line: small molecules captured by biotinylated probe aFSTL3 – biochemical, small-molecule microarray, fluorescence 635/667, stem cell growth factor project, primary screen (AID 1064).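 Further: measures binding of the biotinylated anti-FSTL3 antibody to printed compounds.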 To be noted: higher = more signal.
Test [2] can be described thus: binders from COS7 lysate, DM2A8 probe, primary screen, torsin A project, cell lysate, small-molecule microarray, fluorescence 635/667 (AID 1065). Conditions: higher = more signal, COS7 lysate expressing mutant human TOR1A.
Test [3] can be described thus: small molecules captured by biotinylated probe aFGF2 – biochemical, small-molecule microarray, fluorescence 635/667, stem cell growth factor project, primary screen (AID 1067).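 Further: measures binding of biotinylated aFGF2 protein to printed compounds on slides; z-score merges feature fluorescence and signal-to-noise across triplicate slides.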 Conditions: higher = more signal.
The nature of test [4]: small molecules captured by biotinylated probe aFGF10 – biochemical, small-molecule microarray, fluorescence 635/667, stem cell growth factor project, primary screen (AID 1071).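 Further: score merges 667 nm spot intensity and signal to noise from triplicate slides.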 Conditions: higher = more signal.
In test [5] the target is Neurogenic locus notch homolog protein 2 (Homo sapiens) (UniProt Q04721). Put plainly: small molecules binding Notch2 protein – biochemical, small-molecule microarray, 635 nm fluorescence, stem cell growth factors, primary screen (AID 1073). Conditions: higher = more signal.
Chain of Neurogenic locus notch homolog protein 2 (Homo sapiens) (Q04721 whole entry, looked up, canonical isoform): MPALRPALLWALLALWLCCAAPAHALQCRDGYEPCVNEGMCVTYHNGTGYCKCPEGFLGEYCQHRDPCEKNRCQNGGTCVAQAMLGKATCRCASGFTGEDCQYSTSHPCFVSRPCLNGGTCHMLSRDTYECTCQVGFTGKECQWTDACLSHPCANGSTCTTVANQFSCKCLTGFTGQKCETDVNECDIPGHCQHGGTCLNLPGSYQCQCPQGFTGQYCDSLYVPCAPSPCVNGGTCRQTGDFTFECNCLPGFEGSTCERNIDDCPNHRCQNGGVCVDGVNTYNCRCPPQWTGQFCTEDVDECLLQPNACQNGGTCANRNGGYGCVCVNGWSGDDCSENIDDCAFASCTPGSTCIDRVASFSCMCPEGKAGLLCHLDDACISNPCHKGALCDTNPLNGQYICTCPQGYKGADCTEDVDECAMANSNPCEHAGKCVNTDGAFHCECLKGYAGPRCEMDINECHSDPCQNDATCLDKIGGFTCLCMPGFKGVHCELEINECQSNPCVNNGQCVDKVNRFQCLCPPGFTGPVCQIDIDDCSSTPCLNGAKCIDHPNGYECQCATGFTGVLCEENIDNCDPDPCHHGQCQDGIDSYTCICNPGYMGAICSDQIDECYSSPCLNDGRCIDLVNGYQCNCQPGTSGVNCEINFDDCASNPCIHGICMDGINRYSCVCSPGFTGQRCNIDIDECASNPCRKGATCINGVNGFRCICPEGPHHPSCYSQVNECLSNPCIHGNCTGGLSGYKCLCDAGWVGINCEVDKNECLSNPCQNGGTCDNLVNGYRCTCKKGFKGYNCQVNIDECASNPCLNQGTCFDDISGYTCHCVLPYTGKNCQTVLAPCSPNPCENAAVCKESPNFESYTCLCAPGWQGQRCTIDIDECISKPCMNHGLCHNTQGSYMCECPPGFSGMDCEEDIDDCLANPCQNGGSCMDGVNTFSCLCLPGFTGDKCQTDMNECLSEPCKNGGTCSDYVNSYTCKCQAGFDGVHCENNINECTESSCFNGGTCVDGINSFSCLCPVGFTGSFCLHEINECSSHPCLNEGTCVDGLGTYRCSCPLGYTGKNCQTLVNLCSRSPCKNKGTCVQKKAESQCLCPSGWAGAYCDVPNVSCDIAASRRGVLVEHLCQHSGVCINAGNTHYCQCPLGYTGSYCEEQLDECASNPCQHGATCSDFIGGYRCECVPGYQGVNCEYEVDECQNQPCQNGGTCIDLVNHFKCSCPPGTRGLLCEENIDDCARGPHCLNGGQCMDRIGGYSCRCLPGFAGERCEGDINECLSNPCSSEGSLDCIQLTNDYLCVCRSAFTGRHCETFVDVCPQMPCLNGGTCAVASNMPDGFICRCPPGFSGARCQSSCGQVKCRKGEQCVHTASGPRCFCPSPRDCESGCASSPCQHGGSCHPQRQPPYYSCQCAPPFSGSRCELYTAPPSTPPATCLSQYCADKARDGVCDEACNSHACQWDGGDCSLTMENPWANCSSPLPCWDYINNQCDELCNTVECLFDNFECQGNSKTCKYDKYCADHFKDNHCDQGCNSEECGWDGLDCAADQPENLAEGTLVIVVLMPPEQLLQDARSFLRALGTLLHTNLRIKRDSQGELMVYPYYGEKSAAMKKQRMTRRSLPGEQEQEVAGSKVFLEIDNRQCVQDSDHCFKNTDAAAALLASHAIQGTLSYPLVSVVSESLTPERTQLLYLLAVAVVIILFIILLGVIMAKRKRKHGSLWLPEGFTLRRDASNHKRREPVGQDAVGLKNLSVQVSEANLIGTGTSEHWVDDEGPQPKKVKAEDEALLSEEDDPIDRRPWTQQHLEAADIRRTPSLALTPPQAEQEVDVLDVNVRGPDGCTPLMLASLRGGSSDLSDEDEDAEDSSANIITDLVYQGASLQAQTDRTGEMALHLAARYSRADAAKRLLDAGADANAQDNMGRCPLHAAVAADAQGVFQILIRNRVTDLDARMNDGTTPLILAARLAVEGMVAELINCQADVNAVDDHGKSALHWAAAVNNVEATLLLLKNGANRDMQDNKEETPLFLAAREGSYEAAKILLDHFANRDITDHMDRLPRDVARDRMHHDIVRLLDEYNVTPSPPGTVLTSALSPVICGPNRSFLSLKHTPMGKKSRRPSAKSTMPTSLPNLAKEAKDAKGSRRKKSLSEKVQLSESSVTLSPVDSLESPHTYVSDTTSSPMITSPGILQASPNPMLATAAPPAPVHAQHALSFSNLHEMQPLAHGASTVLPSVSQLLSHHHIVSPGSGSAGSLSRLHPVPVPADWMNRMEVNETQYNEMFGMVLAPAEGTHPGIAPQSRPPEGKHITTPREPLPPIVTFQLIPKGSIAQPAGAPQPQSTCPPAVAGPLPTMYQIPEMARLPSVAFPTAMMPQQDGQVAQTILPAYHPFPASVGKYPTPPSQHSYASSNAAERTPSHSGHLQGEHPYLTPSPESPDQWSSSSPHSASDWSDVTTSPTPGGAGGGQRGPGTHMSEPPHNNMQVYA
Test [6] concerns the target Pro-neuregulin-1, membrane-bound isoform (Homo sapiens) (UniProt Q02297). Put plainly: small molecules binding neuregulin-1 protein – biochemical, small-molecule microarray, fluorescence 635/667, psychiatric disease protein project, primary screen (AID 1075).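 Further: score combines 667 nm spot fluorescence with signal to noise.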 To be noted: NRG1 binding, 635 nm fluorescence, higher = more signal.
Test [7] relates to Neuregulin-1 EGF-like domain. As to the kind of experiment: small molecules binding NRG1 EGF domain – biochemical, small-molecule microarray, 635 nm fluorescence, primary screen (AID 1081).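 Further: binding of the protein to compounds printed on small-molecule microarray slides.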 To be noted: higher = more signal.
Test [8] can be described thus: FRG1 expression reporter modulators in myotubes – cell-based, C2C12 myotubes, firefly/Renilla luciferase, luminescence, FRG1 inhibition for FSHD, primary screen (AID 1084). Conditions: FRG1 promoter luciferase, higher = more signal, called active from +8 up or from −8 down.
The nature of test [9]: small molecules captured by biotinylated probe aFST – biochemical, small-molecule microarray, fluorescence 635/667, stem cell growth factor project, primary screen (AID 1086).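 Further: score merges 667 nm fluorescence with signal-to-noise of each printed compound spot.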 Conditions: higher = more signal.
Test [10] can be described thus: binders of probe aHhip on microarray, primary screen, stem cell growth factor project, biochemical, small-molecule microarray, fluorescence 635/667 (AID 1087).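 Further: score merges spot fluorescence at 667nm with spot signal to noise ratio.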 To be noted: higher = more signal.
Test [11] deals with PRMT1 (protein arginine N-methyltransferase 1). Put plainly: small molecules binding arginine methyltransferase PRMT1 – biochemical, small-molecule microarray, 635 nm fluorescence, primary screen (AID 1088).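 Further: binding of Prmt1 protein to compounds spotted on small-molecule microarray slides.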 To be noted: higher = more signal.
A short description of test [12]: growth effects on S. cerevisiae YJM789 – YJM789 clinical isolate, OD600, 24 h, basal, primary screen (AID 1089).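 Further: growth of clinical yeast isolate S. cerevisiae YJM 789 seeded 1000 cells per well; test concentration not given here.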 Conditions: higher = more signal, called active from +8 up or from −8 down.
Test [13] is described as follows: S. pombe growth modifiers, basal conditions – strain 972, OD600, 24 h, no modulator, primary screen (AID 1090).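 Further: basal condition with compound alone and no growth modifier present; test concentration not given here.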 To be noted: S. pombe 972 growth, higher = more signal, called active from +8 up or from −8 down.
A short description of test [14]: budding yeast growth modifiers under rapamycin – strain BY4716, OD600, 96 h, primary screen (AID 1091). Further: test concentration not given here. Conditions: S. cerevisiae BY4716 + rapamycin, higher = more signal, called active from +8 up or from −8 down.
The target in test [15] is Torsin-1A-interacting protein 2 (Homo sapiens) (UniProt Q8NFQ8). As to the kind of experiment: small molecules binding lysate-expressed LULL1 – cell lysate, human LULL1 lysate, 635/667 nm fluorescence, primary screen (AID 1092).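 Further: probe is lysate of COS7 cells overexpressing human LULL1; score merges per-feature 667 nm fluorescence with signal-to-noise.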 Conditions: small-molecule microarray, hLULL1 lysate binding, 635 nm fluorescence; higher = more signal.
Chain of Torsin-1A-interacting protein 2 (Homo sapiens) (Q8NFQ8 whole entry, looked up): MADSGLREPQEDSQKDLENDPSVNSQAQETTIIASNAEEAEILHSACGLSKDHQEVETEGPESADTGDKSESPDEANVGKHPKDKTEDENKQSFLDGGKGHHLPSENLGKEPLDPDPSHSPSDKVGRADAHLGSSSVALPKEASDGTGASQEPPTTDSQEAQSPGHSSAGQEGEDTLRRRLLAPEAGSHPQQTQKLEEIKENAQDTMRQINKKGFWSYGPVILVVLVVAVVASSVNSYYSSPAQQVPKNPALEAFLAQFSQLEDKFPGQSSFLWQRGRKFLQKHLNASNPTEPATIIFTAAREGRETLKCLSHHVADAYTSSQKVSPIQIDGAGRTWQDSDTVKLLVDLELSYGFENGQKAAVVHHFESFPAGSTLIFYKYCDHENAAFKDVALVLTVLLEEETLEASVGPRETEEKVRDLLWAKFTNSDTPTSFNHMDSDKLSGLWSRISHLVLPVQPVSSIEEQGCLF
The nature of test [16]: optical density change of DRC41 E. coli – strain DRC41, OD650, 24 h, E. coli filamentation project, primary screen (AID 1093).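 Further: MC1000 strain lacking acrAB efflux and sulA so SOS filamentation is blocked; test concentration not given here.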 To be noted: E. coli DRC41 growth, higher = more signal, called active from +8 up or from −8 down.
Test [17] in a line: probe aLefty2 binding to arrayed compounds – biochemical, biotinylated probe, 635/667 nm fluorescence, primary screen (AID 1094).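 Further: score merges spot fluorescence near 667 nm with spot signal-to-noise ratio.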 Conditions: small-molecule microarray, higher = more signal.
Test [18] concerns Noggin (protein binding on small-molecule microarray). As to the kind of experiment: small molecules binding Noggin protein – biochemical, 635/667 nm fluorescence, primary screen (AID 1095).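 Further: score merges 667 nm feature fluorescence with signal to noise over triplicate slides.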 Conditions: 635 nm fluorescence, higher = more signal.
In test [19] the target is Neurogenic locus notch homolog protein 3 (Homo sapiens) (UniProt Q9UM47). As to the kind of experiment: small molecules binding NOTCH3 protein – biochemical, 635/667 nm fluorescence, primary screen (AID 1096). To be noted: small-molecule microarray, 635 nm fluorescence, higher = more signal.
Test [20] in a line: probe aEGFR binding to arrayed compounds – biochemical, biotinylated probe, 635/667 nm fluorescence, primary screen (AID 1097).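 Further: probe is a biotinylated anti-EGFR antibody binding compounds printed on slides; score combines fluorescence near 667 nm and signal to noise of each spot.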 To be noted: small-molecule microarray, higher = more signal.

Calls of active or inactive are those of the source.

These results are taken from PubChem BioAssay.

Chain of Pro-neuregulin-1, membrane-bound isoform (Homo sapiens) (Q02297 whole entry, looked up, the tested form may be a part, canonical isoform): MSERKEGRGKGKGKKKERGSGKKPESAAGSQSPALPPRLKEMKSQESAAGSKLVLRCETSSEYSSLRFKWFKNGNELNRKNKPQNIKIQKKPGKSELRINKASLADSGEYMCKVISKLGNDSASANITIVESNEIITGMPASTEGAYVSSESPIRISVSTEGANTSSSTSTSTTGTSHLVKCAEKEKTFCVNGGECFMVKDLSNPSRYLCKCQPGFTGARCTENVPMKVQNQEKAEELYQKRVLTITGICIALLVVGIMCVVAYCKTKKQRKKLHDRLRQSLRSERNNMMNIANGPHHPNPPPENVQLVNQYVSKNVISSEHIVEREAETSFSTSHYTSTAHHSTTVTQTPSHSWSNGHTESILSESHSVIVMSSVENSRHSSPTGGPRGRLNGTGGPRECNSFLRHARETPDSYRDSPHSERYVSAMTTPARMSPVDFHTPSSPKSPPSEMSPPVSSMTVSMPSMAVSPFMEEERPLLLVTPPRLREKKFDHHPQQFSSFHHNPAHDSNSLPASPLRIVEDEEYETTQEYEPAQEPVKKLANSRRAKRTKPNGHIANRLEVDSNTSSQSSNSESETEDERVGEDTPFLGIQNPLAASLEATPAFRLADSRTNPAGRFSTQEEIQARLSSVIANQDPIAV

Regarding `COc1ccc(COC(=O)NN=C2C[C@@H](O)[C@@H](O)[C@@H]3[C@@H]4C(=O)N(C[C@@H]5CCCO5)C(=O)[C@@H]4CC[C@H]23)cc1`, the composite z-score in test [1] was 0.467; in [2] it was 0.326; in [3] it was -0.076; in test [4], -0.302; in test [5] it was -0.467; in [6], -0.234. Besides, the composite z-score was -0.563 in test [7]; 0.162 in [9]; 0.0106 in [10]; -0.478 in test [11]; 0.43 in test [15]; 0.258 in [17]. The composite z-score is -0.809 in [18], -0.398 in [19] and -0.211 in test [20]. For the same compound, the z-score in [8] is -0.249 (inactive); in test [12], -0.0944 (inactive); in test [13], 0.247 (inactive); in [14], -0.0457 (inactive); in test [16], -0.5 (inactive).

With `CC(=O)OC[C@H]1O[C@H](CC=NOC[C@@H](O)COCc2ccco2)C=C[C@@H]1OC(C)=O`, the composite z-score was -0.37 in [1]; 2.66 in [2]; -0.186 in test [3]; -0.153 in test [4]; -0.315 in test [5]; -0.974 in test [6]. In addition, the composite z-score was 0.717 in test [7]; 0.621 in [9]; 0.212 in test [10]; 1.54 in test [11]; -0.275 in test [15]; 0.0658 in test [17]. Moreover, the composite z-score is 1.77 in [18], -0.084 in test [19] and 0.495 in test [20]. For the same compound, the z-score in test [8] was -1.31 (inactive); in test [12] it was 0.441 (inactive); in test [13], -0.0992 (inactive); in [14] it was 0.116 (inactive); in test [16], 0.53 (inactive).

For the compound `C[C@@H]1CC[C@H]2C(=O)O[C@@H](CN=[N+]=[N-])CN2[C@H]1c1ccc(Br)cc1`, the composite z-score in [1] is -0.264; in test [2], -0.021; in test [3], -0.085; in test [4], 0.361; in test [5] it was 0.271; in test [6] it was 0.486. For the same compound, the composite z-score in test [7] is 0.786; in [9], 0.0048; in test [10], -0.199; in [11] it was 1.34; in test [15], 1.69; in [17] it was -0.15. The values for the composite z-score in test [18], in test [19] and in test [20] were 0.553, 0.679 and -0.104, respectively. The z-score in test [8] is -1.46 (inactive); in [12], 1.85 (inactive); in test [13], -10.5 (active); in [14], 32.7 (active); in test [16] it was 0.176 (inactive).

On to `CCN1C(=O)[C@H]2[C@H]3[C@H](O)[C@H](O)CC(=NO[C@H](C)c4cn([C@H](CO)Cc5ccccc5)nn4)[C@@H]3CC[C@H]2C1=O`, for which the composite z-score in test [1] was -0.907; in test [2], 0.0378; in test [3], -0.116; in test [4], 1.08; in [5] it was 1.01; in test [6] it was 0.782. Further, the composite z-score in test [7] was 0.934; in [9], 0.606; in [10], -0.344; in test [11], 1.4; in test [15], 1.59; in test [17], -0.207. The composite z-score in test [18] was 0.496; in test [19] it was 0.89; in test [20], -0.0132. For the same compound, the z-score in test [8] was 0.804 (inactive); in [12] it was -0.444 (inactive); in test [13] it was 0.121 (inactive); in test [14] it was -0.371 (inactive); in test [16], 0.607 (inactive).

For the compound `CC(C)(C)N1C(=O)[C@H]2[C@@H]3C(=CC[C@H]2C1=O)C(=O)[C@H]1O[C@H]1[C@H]3O`, the composite z-score in test [1] was -0.293; in test [2] it was 1.62; in test [3] it was -0.226; in [4], 0.25; in test [5] it was -0.573; in test [6], -0.261. The composite z-score in [7] was 0.17; in test [9], -0.546; in test [10], 0.0024; in test [11], 0.34; in test [15], -0.758; in test [17] it was -0.338. Also, the composite z-score in test [18] was -0.0454; in [19] it was -0.615; in test [20] it was -0.152. Moreover, the z-score in [8] is 9.15 (active); in test [12] it was -2.18 (inactive); in [13], -4.57 (inactive); in test [14], -1.63 (inactive); in test [16], -2 (inactive).
